# Laboratory results as given in PubChem BioAssay AID686996 (Broad Institute, 2013).
# The whole screen tested about 350,000 compounds, of which about 1,900 (0.54%) were called active. What follows is part of a selection rich in actives, with near analogues and random picks from the rest. A number with no mark means an inactive call.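 How the source made its calls: active means mean inhibition across replicates at least about 35%, with every replicate also reaching that limit (limit read from the data); inconclusive means only one of the two criteria met; inactive means neither criterion met.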
# Target: Caspase-6 (Homo sapiens) (UniProt P55212)
# Sequence (P55212 24-179 limits assumed): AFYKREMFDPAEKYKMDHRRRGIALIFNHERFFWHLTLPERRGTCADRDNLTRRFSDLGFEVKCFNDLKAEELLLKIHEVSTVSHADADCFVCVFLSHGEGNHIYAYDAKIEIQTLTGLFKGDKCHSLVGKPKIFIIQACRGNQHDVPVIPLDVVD
# Sequence (P55212 194-293 limits assumed): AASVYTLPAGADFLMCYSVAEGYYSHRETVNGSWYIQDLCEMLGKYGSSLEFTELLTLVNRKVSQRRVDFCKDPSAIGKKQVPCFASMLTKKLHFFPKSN
# Test: inhibition of CASP6 peptide cleavage – biochemical, VEID-R110 fluorescence, single point, set 2, primary screen (AID 686996);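 further: 0% = median of neutral control wells and 100% = no fluorescence left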
# Conditions: purified caspase-6, Z-VEID-R110 cleavage fluorescence; at 12.5 µM; hits give high values
row,SMILES,inhibition
1,CCCN1C[C@@H](C)[C@@H](OC)CN(C)C(=O)c2cc(NC(=O)NC3CCCCC3)ccc2OC[C@H]1C,0.443%
2,O=C(Nc1cccc(F)c1)c1cc(-c2ccco2)nc2ccccc12,-7.91%
3,N#C[C@H]1[C@@H](c2ccccc2C2=CCCC2)[C@H](CO)N1C(=O)c1cccc(F)c1,0.224%
4,O=C(C[C@H]1CC[C@@H](NC(=O)Nc2ccc(F)cc2)[C@H](CO)O1)NCc1cccc(F)c1,-1.29%
5,C[C@@H]1CN([C@H](C)CO)C(=O)Cc2cc(NC(=O)Cc3ccccc3)ccc2O[C@H]1CN(C)S(=O)(=O)c1cccs1,-1.84%
6,CC(Oc1ccc2c(-c3ccccc3)cc(=O)oc2c1)C(=O)NC(Cc1c[nH]c2ccccc12)C(=O)O (stereo not given),5.42%
7,C[C@@H](O)C#Cc1ccc([C@H]2[C@@H](CO)N3CCCCN(S(=O)(=O)c4ccccc4)C[C@@H]23)cc1,-3.52%
8,CN(C)[C@@H]1C(=O)C(C(N)=O)=C(O)[C@@]2(O)C(=O)C3=C(O)c4c(O)ccc(Cl)c4[C@@H](O)[C@H]3C[C@@H]12,49.5% (active)
9,Cc1n[nH]c(=O)nc1N/N=C/c1cccs1,0.991%
10,C[C@@H]1CCCCO[C@@H](CN(C)S(=O)(=O)c2ccccc2)[C@@H](C)CN([C@@H](C)CO)C(=O)c2cc(NS(=O)(=O)c3cn(C)cn3)ccc2O1,2.27%
11,COC(=O)CCCCC1=CCC2C(=O)C=C(O)C2C1 (stereo not given),70.5% (active)
12,CC(=O)N(C1=C(Cl)C(=O)c2ccccc2C1=O)c1ccc(C(=O)O)cc1,91% (active)
13,CNC(=O)c1ccc(CN(C)C(=O)c2cc(C3CC3)nc3c2cnn3C(C)C)cc1,50.4% (active)
14,COC(=O)c1cccc(N2C(=O)C3C4C=CC(CC4)C3C2=O)c1 (stereo not given),3.07%
15,C[C@H]1CN([C@@H](C)CO)C(=O)Cc2cc(NS(=O)(=O)c3ccccc3)ccc2O[C@H]1CN(C)Cc1ccc(C(=O)Nc2ccccc2N)cc1,-0.988%
16,C[C@@H]1C[C@@H]2O[C@H]2/C=C\C=C\C(=O)Cc2c(Cl)c(O)cc(O)c2C(=O)O1,37.4% (active)
17,COc1ccc(S(=O)(=O)N2CCC(C(=O)OCC(=O)c3ccccc3)CC2)cc1[N+](=O)[O-],-8.89%
18,COc1cccc(/C=C2\SC(=S)N(CCCC(=O)N3CCOCC3)C2=O)c1,-1.77%
19,CCS(=O)(=O)N1CC2(CN(Cc3cc(F)ccc3F)[C@@H](CO)c3c2c2ccc(OC)cc2n3C)C1,-1.32%
20,COc1ccc(S(=O)(=O)Nc2ccc3c(c2)CC(=O)N([C@@H](C)CO)C[C@@H](C)[C@@H](CN(C)C(=O)Nc2c(C)noc2C)O3)cc1,1.08%
21,CC=Cc1ccc2n(c1=O)C[C@@H]1[C@@H](CO)[C@H](C(=O)NCCc3ccccc3)N(C(C)=O)[C@H]21 (mixture of isomers),61.2% (active)
22,Oc1ccc(/C=N/N(Cc2ccccc2)c2ccccc2)cc1,-0.437%
23,C[C@H](CO)N1C[C@H](C)[C@H](CN(C)C(=O)NC2CCCCC2)Oc2ccc(NC(=O)CCCN(C)C)cc2CC1=O,1.62%
24,COc1ccc(S(=O)(=O)Nc2ccc3cn[nH]c3c2)cc1[N+](=O)[O-],9.88%

row,SMILES,inhibition
1,C[C@@H]1CCCCO[C@H](CN(C)C)[C@H](C)CN([C@@H](C)CO)C(=O)c2cc(NC(=O)Cc3ccccc3)ccc2O1,-0.443%
2,COc1ccc(S(=O)(=O)N(C)C[C@H]2Oc3c(NC(=O)CCCCCC(=O)Nc4ccccc4N)cccc3C(=O)N([C@H](C)CO)C[C@H]2C)cc1,-1.7%
3,CN(C)C(=O)c1ccc(-c2ccccc2[C@H]2[C@@H](CO)N(C(=O)C3CCCCC3)[C@H]2C#N)cc1,-0.604%
4,COc1cc(NC(=O)COC(=O)c2ccc([N+](=O)[O-])s2)cc(OC)c1OC,87.1% (active)
5,O=C(Nc1ccc(-c2ccccc2)cc1)[C@@H]1[C@@H](CO)[C@@H]2Cn3c(cccc3=O)[C@H]1N2Cc1ccncc1,0.424%
6,C#CCNc1ccc(C(=O)OCC)cc1,-1.16%
7,COc1ccc(NS(=O)(=O)c2cccc3nsnc23)cc1Cl,-0.203%
8,Cc1ccc(S(=O)(=O)Nc2ccc3c(c2)C(=O)N(C)[C@H]2CC[C@H](CC(=O)O)O[C@H]2CO3)cc1,0.009%
9,C[C@H](O)C#Cc1ccc([C@@H]2[C@H](CO)N3CCCCN(CC4CC4)C[C@@H]23)cc1,4.05%
10,C[C@@H]1CCCCO[C@@H](CN(C)Cc2ccccc2)[C@H](C)CN([C@H](C)CO)C(=O)c2cc(NS(=O)(=O)c3cccs3)ccc2O1,-0.17%
11,COc1ccc(NC(=O)O[C@H]2[C@H](OC(=O)Nc3ccc4c(c3)OCO4)[C@@H](OC(=O)Nc3ccc4c(c3)OCO4)[C@@H](OC)O[C@@H]2CO)cc1,-3.42%
12,C[C@H](O)C#Cc1ccc2c(c1)O[C@H](CN(C)Cc1cccnc1)[C@H](C)CN([C@H](C)CO)S2(=O)=O,-2.82%
13,COc1ccc(OC)c(NC(=O)Cc2cccs2)c1,25.5%
14,Cc1ccccc1NC(=O)Cn1c(=O)n(CC2CCCO2)c(=O)c2ccccc21 (stereo not given),6.2%
15,C[C@@H]1CN([C@H](C)CO)C(=O)Cc2cc(NC(=O)NC3CCCCC3)ccc2O[C@H]1CN(C)S(=O)(=O)c1ccc(Cl)cc1,0.436%
16,C[C@H]1CN([C@@H](C)CO)C(=O)Cc2cc(NS(=O)(=O)c3ccccc3)ccc2O[C@@H]1CN(C)Cc1ccc(C(=O)Nc2ccccc2N)cc1,39.7% (active)
17,COc1ccc(Cl)cc1NC(=O)CCS(=O)(=O)c1cc2c(cc1C)NC(=O)CO2,0.689%
18,O=C(C[C@H]1CC[C@@H](NC(=O)Nc2ccc(F)cc2)[C@@H](CO)O1)NCCN1CCCC1,-1.07%
19,O=C(C[C@@H]1CC[C@H]2[C@@H](COC[C@H](O)CN2C(=O)Nc2ccccc2)O1)NCCc1ccncc1,2.19%
20,C[C@@H]1CN([C@@H](C)CO)C(=O)c2cc(NS(=O)(=O)c3ccc(Cl)cc3)ccc2O[C@H]1CN(C)S(=O)(=O)c1cn(C)cn1,-0.705%
21,Oc1c(Cl)cc(Cl)c(Cl)c1Cc1c(O)c(Cl)cc(Cl)c1Cl,45.1% (active)
22,CCCN1[C@H](C(=O)N2CCCCC2)[C@@H](CO)[C@@H]2Cn3c(ccc(-c4ccccc4F)c3=O)[C@@H]21,1.71%
23,CCC(=O)N(C)C[C@H]1Oc2ncc(C#Cc3cccnc3)cc2C(=O)N([C@H](C)CO)C[C@H]1C,2.38%
24,COc1ccc(Cl)cc1N(CC(=O)N1CCCCC1)S(C)(=O)=O,5.56%

row,SMILES,inhibition
1,O=C(NNC(=O)c1ccccc1O)c1ccccc1O,73.9% (active)
2,CN(C)CC(=O)N[C@H]1CC[C@H](CCNC(=O)Nc2ccc(F)cc2)O[C@H]1CO,2.23%
3,COc1ccc(C#Cc2cccc(-c3nc(C(=O)O)cc4c3[C@@H](CCO)N(S(=O)C(C)(C)C)C4)c2)cc1OC (stereo not given in full),35.2% (active)
4,CCCCCC(=O)Nc1ccc(S(=O)(=O)Nc2ccc(Cl)nn2)cc1,9.99%
5,CCOC(=O)c1ccc(Nc2cc3ccccc3c(=O)[nH]2)cc1,87.8% (active)
6,COC(=O)C(=Nc1ccccc1)/C(C(=O)C(=O)N(C)c1ccccc1)=C(\O)c1ccc(Cl)cc1,40.1% (active)
7,COc1ccc(-c2cc3ncccc3cn2)cc1,1.91%
8,CCN1[C@@H]2Cn3c(ccc(C4=CCCCC4)c3=O)[C@H]1[C@@H](C(=O)N1CCCCC1)[C@@H]2CO,1.04%
9,O=c1nc(N/N=C/c2ccco2)cn[nH]1,55.7% (active)
10,C[C@H](NC(=O)C[C@@H]1C[C@@H]2c3cc(NC(=O)Nc4ccc(C(F)(F)F)cc4)ccc3O[C@@H]2[C@H](CO)O1)c1ccccc1,-2.54%
11,COc1ccc(NC(=O)N[C@H]2CC[C@@H](CCNS(=O)(=O)c3cccc(Cl)c3)O[C@H]2CO)cc1,-1.94%
12,CCC(=O)N1[C@H](C(=O)OC)[C@@H](CO)[C@@H]2Cn3c(ccc(-c4cccc(F)c4)c3=O)[C@@H]21,-0.171%
13,CCC(=O)N1[C@H](C(=O)NC2CCC2)[C@@H](CO)[C@@H]2Cn3c(cccc3=O)[C@@H]21,0.371%
14,Clc1ccccc1Nc1nc(NCc2cccs2)nc2ccsc12,-2.77%
15,CC(C)(O)C#Cc1ccc([C@H]2[C@@H](CO)N3CCCCN(C(=O)c4ccncc4)C[C@H]23)cc1,1.18%
16,COc1ccc(Cl)cc1N(CC(=O)N/N=C/c1ccc(OCC(N)=O)cc1)S(C)(=O)=O,49.4% (active)
17,Cc1ccccc1-c1ccc2c(c1)O[C@@H](CN(C)Cc1ccncc1)[C@@H](C)CN([C@H](C)CO)S2(=O)=O,2.69%
18,CN(c1ccccc1)S(=O)(=O)c1cccc(NC(=O)Cc2ccc(Cl)cc2)c1,-0.727%
19,O=C(OCC(=O)N1CCN(c2ccccc2)CC1)c1ccc([N+](=O)[O-])s1,22%
20,CN(CCOc1ccccc1)C(=O)c1cc(-c2ccco2)nc2ccccc12,4.78%
21,CCOc1ccc(CCN2C(=O)c3cccnc3C2=O)cc1OCC,3.27%
22,COc1cccc(NC(=O)Nc2ccc3c(c2)C(=O)N(C)[C@@H]2CC[C@@H](CC(=O)NCCc4ccccc4)O[C@H]2CO3)c1,1.41%
